TROY signal inh = blocks TROY-dependent signaling in reporter cells. Q293 LMP1-TROYcd NF-kB luciferase reporter, 4 h. inhibition, % at 10 µM. actives 0.98% (n = 360,000). AID 1347056;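 active means compounds whose plate-normalised and pattern-corrected inhibition of the luciferase reporter signal at the single screening dose is 50% or more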
HSF1 activator = increases HSF-1 driven luciferase reporter signal | actives 1.7% (n = 300,000) | NIH3T3-HGL HSF-1 luciferase reporter, MG132, 8 h; 100% = twice DMSO control signal | AID 504408 | activation, % at 9 µM;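 active means mean replicate activation of at least 50% with a set share of replicates each reaching 50%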
LMP1 NFkB inh = Epstein-Barr LMP1 NF-kappaB reporter inhibition; LMP1-induced NF-kappaB luciferase reporter cells, luminescence; inhibition, % at 12.5 µM; actives 0.69% (n = 350,000); AID 504558; in the data active means inhibition above about 41%
HSF1 inhib = HSF1 inhibition; NIH3T3-HGL HSE-luciferase, MG132-induced, luminescence 8 h; hits give low values; actives 0.77% (n = 300,000); AID 2098; activity change, negative = inhibition, % at 7.5 µM (by protocol);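 active means more than half of replicate wells show activity change below -50%, luminescence cut by over half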;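 further: luciferase reports HSF-1 transcriptional activity via heat shock element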
LGR2 inh = blocks bursicon-induced cAMP signaling via Drosophila LGR2. inhibition, % at 9.99 µM. actives 0.35% (n = 380,000). HEK293 LGR2, CRE-luciferase, bursicon-stimulated, 4 h;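 active means drop in luminescence signal, shown as inhibition above about 50% in the replicate tests, limit read from the data, passing the limit was not always enough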;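 further: agonist challenge used bursicon conditioned medium at about half maximal strength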
TWEAK-Fn14 inh = blocks TWEAK-Fn14 interaction in a reporter cell assay; inhibition, % at 10 µM; TWEAK-stimulated Fn14 reporter cells, luciferase luminescence, 8 h; AID 1159606; actives 2% (n = 360,000); in the data active means inhibition above about 50%
Numbers stand for hits; i = inactive; nt = no result given. An excerpt weighted towards active compounds, which were near 3.6% of everything screened.

SMILES	TROY signal inh	HSF1 activator	LMP1 NFkB inh	HSF1 inhib	LGR2 inh	TWEAK-Fn14 inh
CCCCCCN1C[C@@H](O)[C@H](n2cc(C3CC3)nn2)C[C@@H]1c1ccc(Cl)cc1	i	nt	i	nt	i	i
Fc1ccccc1SCc1nnc(-c2ccccc2Br)o1	i	79	i	i	i	i
O=C(O[C@@H]1OC2COC(=O)c3cc(O)c(O)c(O)c3-c3c(cc(O)c(O)c3O)C(=O)O[C@@H]([C@H]1O)[C@@H]2O)c1cc(O)c(O)c(O)c1	i	i	i	i	nt	75
NCC[C@@H]1CC[C@H](NC(=O)C2CCCC2)[C@H](CO)O1	nt	nt	nt	nt	i	nt
[O-][n+]1c(/C=C/c2ccccc2)ccc2ccccc21	i	i	i	i	i	66
CC1CCc2c(sc(NC(=S)NC(=O)c3ccccc3)c2C#N)C1 (stereo unspecified)	i	59	i	i	i	i
CC(/C=N/NC(=O)c1cc(-c2ccncc2)nc2ccccc12)=C\c1ccco1	i	i	i	i	i	i
N#CCCn1cc(/C=N/O)c(-c2ccccc2)n1	i	nt	i	nt	i	i
CCOC(=O)c1cc(-c2ccccc2)sc1NC(=O)C(C)(C)C	i	i	i	i	nt	96
O=c1oc2ccccc2cc1-c1ccccc1	i	i	i	i	i	i
COc1ccc(-c2sc3ccc(N4CCOCC4)cc3c2C#CC2(O)CCCCC2)cc1	i	nt	i	nt	i	i
O=C(Nc1ccc2c(c1)OCO2)N[C@H]1CC[C@@H](CC(=O)N2CCN(c3ccccc3)CC2)O[C@H]1CO	nt	nt	nt	nt	i	nt
COC(=O)c1sccc1N/N=C/c1cccc(Oc2ccccc2)c1	71	i	i	i	i	53
O=C(CC1CC1)N1[C@H](CO)[C@@H](c2ccccc2)C12CN(S(=O)(=O)c1ccccc1)C2	nt	nt	nt	nt	i	nt
Cc1nc(-c2ccc(C(=O)Nc3cccc(F)c3)cc2)cs1	56	i	i	i	60	92
CN(C)CCCNC(=O)C[C@H]1CC[C@H]2[C@@H](COC[C@H](O)CN2S(=O)(=O)c2ccc(F)cc2)O1	nt	nt	nt	nt	i	nt
Cc1cc(/C=N/n2cnnc2)c(C)n1-c1ccc(OCc2ccc(Cl)cc2Cl)cc1	77.5	i	i	i	nt	61.0
Cc1cc(C)cc(N=c2c([N+](=O)[O-])nn(-c3ccc4c(c3)OCCO4)n2O)c1	i	i	i	i	i	i
CCCn1c(SCc2nc3sc(C)c(C)c3c(=O)[nH]2)nc2ccccc2c1=O	i	113.8	i	i	nt	i
COC(=O)c1ccccc1NC(=S)N(Cc1ccc2c(c1)OCO2)Cc1cc2ccc(C)cc2[nH]c1=O	i	i	i	i	i	i
CN(C)c1ccc(N=c2sc3ccccc3n2C)cc1	i	110	i	i	nt	i
N/C(=N\OC(=O)/C=C/c1ccccc1Cl)c1ccccn1	68.0	i	i	i	73.0	75.1
CC1=NOC(=O)/C1=C\c1ccc(-c2cccc(Cl)c2)o1	57	i	i	i	nt	67
CCN(CC)S(=O)(=O)c1cccc(NC(=O)CCNC(=O)NC23CC4CC(CC(C4)C2)C3)c1	i	i	i	-66	nt	i
O=C1C(Br)=C(c2ccccc2)C(c2ccccc2)=C1c1ccccc1	i	nt	i	nt	nt	57
SMILES	TROY signal inh	HSF1 activator	LMP1 NFkB inh	HSF1 inhib	LGR2 inh	TWEAK-Fn14 inh
O=C(NN=C1CCCCCCC1)c1ccc(F)cc1	i	i	i	i	i	i
O=c1[nH]cc(S(=O)(=O)c2ccccc2)[nH]1	i	i	i	-51	i	i
Cc1ccc(S(=O)(=O)Nc2ccc3c(c2)C(=O)N([C@@H](C)CO)C[C@@H](C)[C@H](CN(C)C(=O)CCC(F)(F)F)OCCCC[C@@H](C)O3)cc1	nt	nt	nt	nt	i	nt
CN1CCC(=NNc2ccc(S(=O)(=O)N3CCOCC3)cc2[N+](=O)[O-])CC1	i	98	i	i	i	i
O=c1[nH][nH]c2cc(=O)n(-c3cccc(C(F)(F)F)c3)nc12	i	52	i	i	nt	i
CCOC(=O)N1CCC(=NNc2ccc(S(=O)(=O)N3CCOCC3)cc2[N+](=O)[O-])CC1	i	i	i	i	i	i
O=C1c2ccccc2C(=O)C1c1ccc(Cl)cc1	i	i	i	i	i	i
CO[C@@H](CN(C)C(=O)C1CCOCC1)[C@H](C)CN(C(=O)Nc1ccc(F)cc1)[C@H](C)CO	nt	nt	nt	nt	i	nt
COc1ccccc1-c1cn(CC[C@H]2CC[C@@H](NC(=O)c3cnccn3)[C@@H](CO)O2)nn1	nt	nt	nt	nt	i	nt
Cc1cc2cc(CCNC(=O)c3cccs3)c(=O)[nH]c2cc1C	i	58	i	i	i	i
CC(=NNC(=S)N1CC2CCC(CC2)C1)c1cnccn1	i	i	65.8	i	i	i
C[C@H]1CN([C@@H](C)CO)C(=O)c2cc(N(C)C)ccc2O[C@@H]1CN(C)C(=O)Nc1ccccc1	nt	nt	nt	nt	i	nt
O=C(Nc1ccccc1F)c1ccc([N+](=O)[O-])s1	i	101.5	i	i	i	i
OCCOCCNc1ncnc2c1cnn2-c1ccc(Cl)cc1	i	i	i	i	nt	i
CO[C@@]12[C@@H]3N[C@@H]3CN1C1=C(C(=O)C(N)=C(C)C1=O)[C@@H]2COC(N)=O	i	nt	62	nt	i	i
CCOC(=O)C1(CCCc2ccccc2)CCN(C(=O)COC)CC1	i	i	i	i	i	i
CO[C@H]1CC[C@@H]2CCN(C)C(=O)[C@@H](C)[C@H](OC)CN(C)C(=O)c3cccc(C#N)c3OC[C@@H]1O2	nt	nt	nt	nt	i	nt
O=C(NN=C1CCCCCCCCCCC1)c1ccccc1F	i	i	i	-55	i	i
CCN1CCc2nc(NC(=O)c3ccccc3)sc2C1	i	i	i	i	nt	85
CCOc1ccc2nc(Nc3nc(CSc4nnnn4-c4ccccc4)cc(=O)[nH]3)nc(C)c2c1	i	i	i	i	nt	i
COc1cccc(-c2cn(CC[C@@H]3CC[C@H](NS(=O)(=O)Cc4ccccc4)[C@H](CO)O3)nn2)c1	nt	nt	nt	nt	i	nt
Cc1cc(SC#N)cc(C)c1NC(=O)CCl	i	136.2	i	i	i	i
COc1ccccc1C(=O)Oc1cc(N)n(S(=O)(=O)c2ccccc2)n1	i	i	i	i	i	i
CC(C)NC(=O)Nc1ccc2c(c1)C(=O)N([C@H](C)CO)C[C@@H](C)[C@@H](CN(C)C(=O)C1CCCCC1)OCCCC[C@@H](C)O2	nt	nt	nt	nt	i	nt
Cc1cc(NC(=O)C2C3C(=O)N(CC4CCCO4)C(C(=O)NC(C)(C)C)C34C=CC2(C)O4)no1 (stereo unspecified)	i	i	i	i	i	i
COCC(=O)Nc1ccc2c(c1)OC[C@H](C)N(CC1CCCCC1)C[C@H](C)[C@@H](OC)CN(C)C2=O	nt	nt	nt	nt	i	nt
N#Cc1cccc(-c2ccc3c(c2)[C@H]2[C@H](CCN2Cc2ccncc2)[C@@H](CO)N3)c1	nt	nt	nt	nt	i	nt
CN(C)S(=O)(=O)c1ccc(-c2csc(N/N=C/c3ccc(O)cc3)n2)cc1	69	i	i	i	i	99

Compound activity: PubChem, several laboratories
